ELG1 DNA repair: blocks ELG1-dependent DNA repair in HEK293T cells | HEK293T ELG1-luciferase reporter, luminescence, 16 h; DNA damage induced by 5-fluorouridine | Potency, µM (highest dose often 46.1 µM), actives largely listed as inhibitors | 330,000 compounds, 2.3% hits | AID 504467; further: nearly all actives have a fitted effect of over 55% in size
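Reporter activity after DNA damage by 5-fluorouridine is monitored. Compound-treated cells incubate 16 hr at 37 °C, then ONE-Glo is added for 30 min before luminescence reading.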
Gal4-VP16 FLuc: Gal4-VP16 reporter inhibition counter-screen. Drosophila S2 Gal4-VP16 UAS-luciferase, luminescence, 20 h. Potency, µM (titrated, usually from 53.6 µM), hits mostly inhibitors. 310,000 compounds, 3.5% hits;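 further: Gal4-VP16 expression switched on by copper sulfate through the metallothionein promoter; nearly all actives have a fitted effect of over 50% in size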
TDP1 cell noCPT: qHTS for Inhibitors of human tyrosyl-DNA phosphodiesterase 1 (TDP1): qHTS in cells in absence of CPT; DT40 Tdp1-/- hTDP1 cells, no CPT, ATP luminescence, 48 h; Potency, µM (highest dose often 46.2 µM), hits mostly inhibitors; 420,000 compounds, 15% hits; AID 686978, 2013; further: nearly all actives have a fitted effect of over 55% in size
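No-CPT arm: Tdp1-/-;hTDP1 DT40 cells (400/well) plus compounds, incubated ≥48 hr at 37 °C. Readout CellTiter-Glo luminescence.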
RORgamma inh: blocks mouse ROR gamma transcriptional activity; P51450; Drosophila S2 Gal4-RORgamma UAS-luciferase reporter, 20 h; Potency, µM (top dose mostly 53.6 µM), most hits filed as inhibitors; 310,000 compounds, 5.4% hits; further: nearly all actives have a fitted effect of over 60% in size
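Compounds are pin-transferred onto Drosophila Schneider cells expressing a copper-inducible Gal4–ROR gamma transactivation domain fusion. After 1 hr, copper sulfate is added to 700 uM final; luciferase is read 20 hr later.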
ALOX12 inh: ALOX12 (human) lipoxygenase inhibition; Potency, µM (doses to about 108 µM), usual class: inhibitors; 580,000 compounds, 1.1% hits; purified 12hLO, xylenol orange hydroperoxide absorbance; AID 1671190; P18054
Target sequence (P18054 whole entry, looked up): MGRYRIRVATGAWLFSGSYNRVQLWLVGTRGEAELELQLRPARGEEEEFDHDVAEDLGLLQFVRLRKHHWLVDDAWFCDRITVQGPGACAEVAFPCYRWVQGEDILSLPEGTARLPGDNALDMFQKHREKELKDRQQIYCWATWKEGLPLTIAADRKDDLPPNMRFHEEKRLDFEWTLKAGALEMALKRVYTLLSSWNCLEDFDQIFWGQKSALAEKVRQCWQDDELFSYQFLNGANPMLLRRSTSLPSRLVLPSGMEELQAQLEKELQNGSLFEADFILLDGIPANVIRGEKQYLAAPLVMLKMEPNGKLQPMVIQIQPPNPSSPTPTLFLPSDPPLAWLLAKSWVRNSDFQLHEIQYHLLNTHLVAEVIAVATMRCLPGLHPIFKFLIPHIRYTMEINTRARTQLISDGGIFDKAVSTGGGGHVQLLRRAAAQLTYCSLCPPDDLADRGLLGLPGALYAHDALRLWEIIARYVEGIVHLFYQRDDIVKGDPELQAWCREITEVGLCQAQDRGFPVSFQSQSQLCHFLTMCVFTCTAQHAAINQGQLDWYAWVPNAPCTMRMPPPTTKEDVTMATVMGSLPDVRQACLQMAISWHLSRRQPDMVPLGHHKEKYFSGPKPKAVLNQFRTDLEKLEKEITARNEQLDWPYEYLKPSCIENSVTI
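Hydroperoxide product was detected by ferrous iron/xylenol orange as the 573 to 405 nm absorbance ratio. Arachidonic acid at 40 uM (final) was turned over for 30 min at room temperature by 150 nM human 12hLO, pH 7.0 Hepes buffer, after 15 min compound preincubation.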
TDP1 cell CPT: growth inhibition of DT40 Tdp1-/-;hTDP1 cells with camptothecin (screen for TDP1 inhibitors); chicken DT40 Tdp1-/-;hTDP1 cells + 20 nM CPT, ATP luminescence, 48 h; Potency, µM (doses to about 46.2 µM), actives largely listed as inhibitors; 420,000 compounds, 12% hits; AID 686979; further: nearly all actives have a fitted effect of over 55% in size
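Cell growth measured by CellTiter-Glo luminescence after a minimum 48 h, 37 C compound exposure with 20 nM CPT in Tdp1-knockout DT40 cells stably expressing hTDP1, seeded 400/well; qHTS titration format.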
Each line names hits and unclear results; the compound was inactive in the other large screens; ! = not confirmed by another sample. Rows were chosen to be rich in hits. Some 15% of all compounds tested hit in one or more screens of this group. The call rests on the fitted dose curve; in most records, active means well fitted curve in the direction sought with a large enough effect; inconclusive means small, poorly fitted or top-dose-only effect, or another doubt; inactive means no such curve, though single readings can be large; an effect the other way counts as inactive or inconclusive.

O=C(CSc1ccc(Cl)cc1)Nc1nnc(-c2cccc([N+](=O)[O-])c2)s1	Gal4-VP16 FLuc inconclusive, TDP1 cell noCPT inconclusive, RORgamma inh 10µM, TDP1 cell CPT inconclusive
O=C(CSc1nc2ccccc2nc1Cc1ccc(Cl)cc1)N1CCN(c2ccccc2F)CC1	TDP1 cell noCPT 21µM, TDP1 cell CPT 16µM (no result: ELG1 DNA repair, Gal4-VP16 FLuc, RORgamma inh)
Cc1oc2cc3oc(=O)c(CCC(=O)NCCCn4ccnc4)c(C)c3cc2c1C	TDP1 cell noCPT 23µM, TDP1 cell CPT inconclusive
O=C(Cc1ccccc1)N(CC1CCOC1)C1CC1 (configuration not stated)	none (no result: ELG1 DNA repair, Gal4-VP16 FLuc, TDP1 cell noCPT, RORgamma inh, TDP1 cell CPT)
CCC1CCCCN1C(=S)NC1CCCCC1 (configuration not stated)	Gal4-VP16 FLuc inconclusive, TDP1 cell noCPT inconclusive, RORgamma inh 10µM, TDP1 cell CPT inconclusive
COc1ccc(Cl)cc1NC(=O)CN1CCC(n2nnc3ccccc32)CC1	ELG1 DNA repair 7.31µM, TDP1 cell noCPT inconclusive, RORgamma inh inconclusive
Cc1nc2c(c(-c3ccc(Cl)cc3)n1)CN([S+](=O)([O-])c1ccccc1)CC2	none (no result: ELG1 DNA repair, Gal4-VP16 FLuc, TDP1 cell noCPT, RORgamma inh, TDP1 cell CPT)
CC1(C)Oc2cc3oc(=O)ccc3cc2C[C@@H]1O	ELG1 DNA repair inconclusive (no result: Gal4-VP16 FLuc, RORgamma inh)
COc1ccc(-c2c(C#N)c(N)nc3sc(C(=O)c4ccccc4)c(N)c23)cc1	ELG1 DNA repair inconclusive, TDP1 cell noCPT 23µM, TDP1 cell CPT inconclusive
Cc1ccc(S(=O)(=O)N2CCN(c3ncnc4scc(-c5ccc(F)cc5)c34)CC2)cc1	ELG1 DNA repair inconclusive, TDP1 cell noCPT 15µM, TDP1 cell CPT inconclusive (no result: Gal4-VP16 FLuc, RORgamma inh)
Cc1ccc(S(=O)(=O)N2CCN(c3ncnc4scc(-c5ccccc5)c34)CC2)cc1	ELG1 DNA repair inconclusive, TDP1 cell noCPT 23µM, TDP1 cell CPT inconclusive (no result: Gal4-VP16 FLuc, RORgamma inh)
COc1ccc2c(=O)c(-c3nc(C)cs3)coc2c1	ELG1 DNA repair inconclusive, Gal4-VP16 FLuc 2.2µM, RORgamma inh 1.3µM
COc1ccc(-c2cn(C)c(=O)n3cc(CN(C)C)nc23)c(C(F)(F)F)c1	none (no result: ELG1 DNA repair, Gal4-VP16 FLuc, TDP1 cell noCPT, RORgamma inh, TDP1 cell CPT)
CC(/C=N/O)=N/N=C(C)\C=N\O	none (no result: ELG1 DNA repair, Gal4-VP16 FLuc, TDP1 cell noCPT, RORgamma inh, TDP1 cell CPT)
CC1(C)C=Cc2cc3ccc(=O)oc3cc2O1	ELG1 DNA repair inconclusive, TDP1 cell noCPT 8.2µM!, TDP1 cell CPT 15µM!
CCc1cc(=O)n2[nH]c(-c3ccccc3)c(-c3ccccc3)c2n1	ELG1 DNA repair inconclusive, TDP1 cell noCPT 21µM, RORgamma inh inconclusive, TDP1 cell CPT inconclusive
CCOc1ccc(S(=O)(=O)NCCc2csc3nc(-c4cccc(C)c4)nn23)cc1	TDP1 cell noCPT 18µM, TDP1 cell CPT inconclusive (no result: ELG1 DNA repair, Gal4-VP16 FLuc, RORgamma inh)
CCOC(=O)C1=CCC(c2ccccc2)N(S(=O)(=O)c2ccccc2C)C1 (configuration not stated)	TDP1 cell noCPT 23.1µM, TDP1 cell CPT inconclusive (no result: ELG1 DNA repair, Gal4-VP16 FLuc, RORgamma inh)
Cc1cc(=O)c2ccc(C(F)(F)F)cc2[nH]1	TDP1 cell noCPT inconclusive, ALOX12 inh inconclusive
COc1ccc(C(=O)CCS(=O)(=O)c2ccc(C)cc2)cc1OC	Gal4-VP16 FLuc 4.5µM, TDP1 cell noCPT 3.3µM, RORgamma inh 2.8µM, TDP1 cell CPT 3.7µM
CC(C)c1nccc(-c2c(-c3ccccc3)ncn2CCCN2CCOCC2)n1	none (no result: ELG1 DNA repair, Gal4-VP16 FLuc, TDP1 cell noCPT, RORgamma inh, TDP1 cell CPT)
COc1ccc(S(=O)(=O)Nc2nc3ccccc3nc2NCC2CCCO2)cc1 (configuration not stated)	ELG1 DNA repair inconclusive, TDP1 cell noCPT inconclusive
Cc1cc(/C=N/NC(=O)c2ccsc2)c(C)n1-c1cnccn1	ELG1 DNA repair inconclusive
Cc1oc(-c2ccccc2)nc1CC(=O)Nc1cc(S(=O)(=O)N2CCCCC2)ccc1N(C)C	none (no result: ELG1 DNA repair, Gal4-VP16 FLuc, TDP1 cell noCPT, RORgamma inh, TDP1 cell CPT)
Clc1ccc(/C=N/NC(=Nc2ccccc2)c2ccccn2)c(Cl)c1	ELG1 DNA repair inconclusive, Gal4-VP16 FLuc inconclusive, TDP1 cell noCPT 29µM, RORgamma inh 13µM, TDP1 cell CPT inconclusive
COc1ccc([N+](=O)[O-])cc1N(CC(O)CN(CC(C)C)CC(C)C)S(=O)(=O)c1ccccc1 (configuration not stated)	TDP1 cell noCPT 20.6µM, TDP1 cell CPT inconclusive
